D1 ag: Allosteric Agonists of the Human D1 Dopamine Receptor: qHTS; actives 1% (n = 360,000); HEK293 T-REx D1 cells, calcium flux, agonist mode; D(1A) dopamine receptor (Homo sapiens), P21728; activation, % at 2 µM
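Agonism was scored from calcium flux recorded over 180 s (1 read/s) after pintool compound addition, following a 10-cycle baseline. Cells were inducible force-coupled HEK293 TREx D1, plated overnight at 30 C and loaded with no-wash calcium dye.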
D1 antag: Antagonist of Human D 1 Dopamine Receptor: qHTS; D(1A) dopamine receptor (Homo sapiens), P21728; HEK293 TREx D1 cells, calcium flux, dopamine EC80; hits give low values; activity change, negative = inhibition, % at 10 µM; actives 3.2% (n = 360,000); AID 504652, 2011; in the data active means activity change below about -30%
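Kinetic fluorescence of a calcium dye serves as the read-out. D1-expressing Hek293 Trex cells, induced overnight at 30 C, are exposed to compound for 180 s before an EC80 dopamine addition, then read 180 s further.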
TRHR enhancer: qHTS for Small Molecule Agonists and Allosteric Enhancers of Human TRH Receptor: Primary Screen for Enhancers | actives 0.66% (n = 360,000) | AID 493056, 2011 | Thyrotropin-releasing hormone receptor (Homo sapiens), P34981 | TRHR cells, fluo-8 calcium fluorescence, EC20 TRH enhancement | enhancement, % at 2 µM; in the data active means enhancement above about 30%
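Enhancer read-out: after compound pinning and an initial kinetic agonist-mode read, an EC20 of TRH (10 nM final) was injected and fluo-8 calcium signal (Ex 480/Em 530) followed at 1 s/cycle for 100 cycles in TRHR-expressing cells.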
TRHR agonist: qHTS for Small Molecule Agonists and Allosteric Enhancers of Human TRH Receptor: Primary Screen for Agonists. Thyrotropin-releasing hormone receptor (Homo sapiens), P34981. TRHR cells, calcium flux fluo-8, FDSS agonist mode. activation, % at 2 µM. actives 0.18% (n = 360,000). AID 493084, 2011
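In this calcium-flux screen, cells bearing human TRHR are dye-loaded with fluo-8, baselined for 10 cycles, then exposed to library compounds; positive kinetic calcium responses during the agonist phase mark hits, with TRH as control.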
USP1 inh: Inhibitors of USP1/UAF1: Primary Screen. Ubiquitin carboxyl-terminal hydrolase 1 (Homo sapiens), O94782. recombinant USP1/UAF1, Ub-Rhodamine cleavage fluorescence. Potency, µM (titrated, usually from 57.1 µM), usual class: inhibitors. actives 0.23% (n = 390,000); active means well fitted inhibition curve with a large enough effect; inconclusive means small, poorly fitted or top-dose-only effect; inactive means no such curve, though single readings can be large or run the other way; further: nearly all actives have a fitted effect of over 60% in size
Target sequence (O94782 whole entry, looked up): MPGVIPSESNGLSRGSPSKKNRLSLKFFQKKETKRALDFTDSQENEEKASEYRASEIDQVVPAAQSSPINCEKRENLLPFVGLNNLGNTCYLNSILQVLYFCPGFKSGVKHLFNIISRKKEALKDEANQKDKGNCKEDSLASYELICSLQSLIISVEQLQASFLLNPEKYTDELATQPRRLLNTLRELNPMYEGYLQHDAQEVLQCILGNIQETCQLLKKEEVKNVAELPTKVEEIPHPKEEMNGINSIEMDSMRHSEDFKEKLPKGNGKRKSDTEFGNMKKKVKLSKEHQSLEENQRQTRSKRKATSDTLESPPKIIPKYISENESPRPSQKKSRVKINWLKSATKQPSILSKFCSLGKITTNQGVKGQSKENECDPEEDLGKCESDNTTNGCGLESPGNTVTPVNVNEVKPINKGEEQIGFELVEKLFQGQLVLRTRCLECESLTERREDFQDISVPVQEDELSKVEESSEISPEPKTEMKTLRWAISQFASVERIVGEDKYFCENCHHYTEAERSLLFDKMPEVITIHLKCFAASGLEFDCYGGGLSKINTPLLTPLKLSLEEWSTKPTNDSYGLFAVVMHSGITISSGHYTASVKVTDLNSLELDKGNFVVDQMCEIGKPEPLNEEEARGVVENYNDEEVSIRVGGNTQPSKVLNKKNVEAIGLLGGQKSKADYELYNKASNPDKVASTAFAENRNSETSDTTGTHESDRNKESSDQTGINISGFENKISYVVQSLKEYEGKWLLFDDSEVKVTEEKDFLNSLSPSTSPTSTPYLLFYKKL
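1 nM enzyme complex + cpd, 15 min RT; start with Ub-Rho 150nM final; kinetic fluorescence ex 480/em 540, 6 reads q60 s. Buffer 50mM HEPES pH 7.8, 0.5mM EDTA, 0.1 mg/ml BSA, 1mM TCEP, 0.01% Tween-20.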
D1 PAM: Potentiators of Human D1 Dopamine Receptor: qHTS; D(1A) dopamine receptor (Homo sapiens), P21728; potentiation, % at 10 µM; HEK293 TREx D1 cells, calcium flux, dopamine EC20 potentiation; actives 0.036% (n = 360,000); in the data active means potentiation above about 30%
A number is an active result. Hits are enriched below; roughly 4.4% of the tested compounds scored in any of these assays. Unless noted, no stated cut-off is given here; in the data, active means activation above about 30%; inactive means the rest.

For COc1ccc(N(Cc2cccs2)C(=O)Nc2cccc(Cl)c2)cc1 the results were D1 ag inactive, D1 antag inactive, TRHR enhancer inactive, TRHR agonist inactive, USP1 inh inactive and D1 PAM inactive.
COc1ccc(NC(=O)c2ccc3ncsc3c2)cc1 was read as D1 ag inactive, D1 antag inactive, TRHR enhancer 35, TRHR agonist inactive, USP1 inh inactive and D1 PAM inactive.
For Cc1nc2scc(C)n2c(=O)c1S(=O)(=O)Nc1cccc(O)c1 the results were D1 ag inactive, D1 antag -48, TRHR enhancer inactive, TRHR agonist inactive, USP1 inh inactive and D1 PAM inactive.
Screening CN(C)CCNC(=O)c1sc2nc(-c3ccccc3)cc(C(F)(F)F)c2c1N returned D1 ag 37, D1 antag inactive, TRHR enhancer inactive, TRHR agonist inactive, USP1 inh inactive and D1 PAM inactive.
CCOC(=O)C1CCN(C(=O)c2nn(-c3ccc(C)cc3)c(=O)c3c2c2ccccc2n3C)CC1 was read as D1 ag inactive, D1 antag inactive, TRHR enhancer inactive, TRHR agonist inactive, USP1 inh inactive and D1 PAM inactive.
`O=C1CC(c2nc3ccccc3[nH]2)CN1c1ccccc1` (centres undefined) gave D1 ag inactive, D1 antag inactive, TRHR enhancer 31, TRHR agonist inactive, USP1 inh inactive and D1 PAM inactive.
Screening COc1ccccc1NC(=O)Nc1cc(NC(=O)Nc2ccccc2OC)c(C)nc1C returned D1 ag inactive, D1 antag -92.9, TRHR enhancer inactive, TRHR agonist inactive, USP1 inh inactive and D1 PAM inactive.
Screening CCOc1ccc(/C=C2\SC(=S)N(CCC(=O)N(CCO)c3ccccc3)C2=O)cc1 returned D1 ag inactive, D1 antag -31, TRHR enhancer inactive, TRHR agonist inactive, USP1 inh inactive and D1 PAM inactive.
Cc1cc(C)c(NC(=O)C2CCCN(C(=O)c3cnn(-c4ccccc4)c3-n3cccc3)C2)c(C)c1 (centres undefined) was read as D1 ag inactive, D1 antag inactive, TRHR enhancer inactive, TRHR agonist inactive, USP1 inh inactive and D1 PAM inactive.
`COc1ccc(CCNC(=O)C(=O)NN=C2CCCCCCC2)cc1OC` gave D1 ag inactive, D1 antag -74.0, TRHR enhancer inactive, TRHR agonist inactive, USP1 inh inactive and D1 PAM inactive.
`COc1cc(N)c(Cl)cc1C(=O)N[C@@H]1CCN(CCCOc2ccc(F)cc2)C[C@@H]1OC` gave D1 ag inactive, D1 antag -58.5, TRHR enhancer inactive, TRHR agonist inactive and D1 PAM inactive.
`COc1ccccc1CNC(=O)CSc1nc2nc(C)c(Cc3ccccc3Cl)c(C)n2n1` gave D1 ag inactive, D1 antag inactive, TRHR enhancer inactive, TRHR agonist inactive, USP1 inh inactive and D1 PAM inactive.
For N#Cc1c(Cl)nsc1NC(=O)c1ccccc1 the results were D1 ag 34, D1 antag -37, TRHR enhancer inactive, TRHR agonist inactive, USP1 inh inactive and D1 PAM inactive.
For CC(OC(=O)/C(C#N)=C/c1ccc(N(C)C)cc1)C(=O)NCc1ccco1 (centres undefined) the results were D1 ag 35.0, D1 antag inactive, TRHR enhancer inactive, TRHR agonist inactive and D1 PAM inactive.
`Cc1cc(C)c(NC(=O)c2cc(=O)c3ccccc3o2)c(C)c1` gave D1 ag inactive, D1 antag inactive, TRHR enhancer inactive, TRHR agonist inactive, USP1 inh inactive and D1 PAM inactive.
`O=C(NCc1cccnc1)c1ccc(CS(=O)(=O)Cc2ccc(Cl)cc2)o1` gave D1 ag inactive, D1 antag inactive, TRHR enhancer inactive, TRHR agonist inactive, USP1 inh inactive and D1 PAM inactive.
